Inconclusive results are not listed. Unmarked numbers belong to inactive results. The call rests on the fitted dose curve; in most records, active means well fitted inhibition curve with a large enough effect; inconclusive means small, poorly fitted or top-dose-only effect; inactive means no such curve, though single readings can be large or run the other way.
Biological target: RecQ-like DNA helicase BLM (Homo sapiens) (UniProt P54132)
Experiment: qHTS Validation Assay for Inhibitors of Bloom's syndrome helicase (BLM) (AID 2364);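 further: plate controls were DMSO vehicle for no effect and enzyme-free control for full effect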
Conditions: BLM helicase DNA unwinding, fluorescence, in vitro; series mostly up to 57.1 µM; activity change, negative = inhibition: at the top concentration
In short: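 BLM 50 nM in 25 mM Tris-HCl pH 8.0, 5 mM NaCl, 2 mM MgCl2, 1 mM DTT, 0.01% Tween-20, 2.5 ug/ml poly(dI-dC); 15 min cpd preinc, RT. Start: 200 nM forked DNA + 2 mM ATP (final). TAMRA read, 2 reads 2 h apart.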

Sequence of RecQ-like DNA helicase BLM (Homo sapiens) (P54132 whole entry, looked up): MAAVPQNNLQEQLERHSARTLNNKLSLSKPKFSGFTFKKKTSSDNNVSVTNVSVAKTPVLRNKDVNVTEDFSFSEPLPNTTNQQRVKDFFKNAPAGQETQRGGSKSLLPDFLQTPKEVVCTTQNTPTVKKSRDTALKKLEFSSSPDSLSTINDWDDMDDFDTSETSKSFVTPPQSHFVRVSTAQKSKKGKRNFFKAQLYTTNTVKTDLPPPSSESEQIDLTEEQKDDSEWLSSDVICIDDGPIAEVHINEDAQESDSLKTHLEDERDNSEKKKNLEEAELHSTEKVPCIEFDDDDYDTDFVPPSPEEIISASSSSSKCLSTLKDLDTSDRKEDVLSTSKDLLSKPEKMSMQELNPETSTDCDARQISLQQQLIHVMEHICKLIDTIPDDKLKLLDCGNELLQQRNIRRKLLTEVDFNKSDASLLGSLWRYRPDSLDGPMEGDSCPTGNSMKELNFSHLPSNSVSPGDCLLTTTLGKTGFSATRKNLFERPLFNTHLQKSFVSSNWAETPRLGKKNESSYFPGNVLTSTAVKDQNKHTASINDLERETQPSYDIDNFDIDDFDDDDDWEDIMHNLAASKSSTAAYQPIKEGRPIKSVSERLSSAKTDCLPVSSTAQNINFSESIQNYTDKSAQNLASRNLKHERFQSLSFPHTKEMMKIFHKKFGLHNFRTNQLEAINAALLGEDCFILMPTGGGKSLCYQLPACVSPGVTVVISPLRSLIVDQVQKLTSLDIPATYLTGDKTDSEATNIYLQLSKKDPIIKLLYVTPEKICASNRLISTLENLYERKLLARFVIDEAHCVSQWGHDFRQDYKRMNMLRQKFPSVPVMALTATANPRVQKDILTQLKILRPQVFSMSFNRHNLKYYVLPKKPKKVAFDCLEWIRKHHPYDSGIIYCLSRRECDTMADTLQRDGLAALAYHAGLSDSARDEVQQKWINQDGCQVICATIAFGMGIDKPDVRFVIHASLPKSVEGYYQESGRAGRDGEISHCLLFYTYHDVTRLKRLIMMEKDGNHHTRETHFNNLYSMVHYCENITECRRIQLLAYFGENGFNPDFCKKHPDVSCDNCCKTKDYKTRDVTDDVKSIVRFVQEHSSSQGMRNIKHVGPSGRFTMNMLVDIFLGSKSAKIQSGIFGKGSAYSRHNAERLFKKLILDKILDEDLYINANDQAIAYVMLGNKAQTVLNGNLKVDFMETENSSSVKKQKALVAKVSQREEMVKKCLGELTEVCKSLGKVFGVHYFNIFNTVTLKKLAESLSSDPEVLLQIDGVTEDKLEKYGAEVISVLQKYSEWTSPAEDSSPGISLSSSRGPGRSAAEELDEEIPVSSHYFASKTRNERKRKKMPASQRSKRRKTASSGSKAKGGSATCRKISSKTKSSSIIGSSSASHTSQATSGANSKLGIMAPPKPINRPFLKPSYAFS

**Q.** How did the “activity change, negative = inhibition” value turn out when c1ccc2c(c1)CC(N1CCN(c3cccc4c3OCCO4)CC1)C2 was run?
**A.** Its value is -5.05%.

**Q.** Which “activity change, negative = inhibition” value does the source give for N[C@@H](Cc1ccc(F)cc1)C(=O)O here?
**A.** The value was -12%.

**Q.** CNC(=O)c1cc2c(cn1)[nH]c1ccccc12 was tested. Which “activity change, negative = inhibition” value did it give?
**A.** The value was 6.82%.

**Q.** How did the “activity change, negative = inhibition” value turn out when COC(=O)C(C)(N)Cc1ccc(O)cc1 (stereo not drawn) was run?
**A.** Its value is -5.28%.

**Q.** With O=c1onc2cnc3ccccc3n12 as the molecule, how does the “activity change, negative = inhibition” value read?
**A.** The value was -4.56%.

**Q.** How did the “activity change, negative = inhibition” value turn out when CC(=O)O[C@H]1CC2(C)[C@@H](C[C@@H](O)[C@H]3[C@@]4(C)CC[C@@H](O)[C@@H](C)[C@@H]4CC[C@@]32C)C1=C(CCC=C(C)C)C(=O)O (stereo partly drawn) was run?
**A.** The value was -12.1%.

**Q.** How did the “activity change, negative = inhibition” value turn out when C#CC(N)CCC(=O)O (stereo not drawn) was run?
**A.** Its value is -11.4%.

**Q.** COc1ccccc1N1CCN(CCCNc2c(C)c(=O)n(C)c(=O)n2C)CC1 was tested. Which “activity change, negative = inhibition” value did it give?
**A.** The value was -12.3%.

**Q.** For CCN(CC)CCCCCCCCOC(=O)c1cc(OC)c(OC)c(OC)c1, which “activity change, negative = inhibition” value is on record?
**A.** Its value is -5.97%.

**Q.** With CC(=O)NNC(=O)N1Cc2ccccc2Oc2ccc(Cl)cc21 as the molecule, how does the “activity change, negative = inhibition” value read?
**A.** The value was -7.9%.

**Q.** With CNCCNS(=O)(=O)c1cccc2cnccc12 as the molecule, how does the “activity change, negative = inhibition” value read?
**A.** Its value is -7.27%.

**Q.** Nc1ccc(N2C(=O)c3ccccc3C2=O)c(Cl)c1 was tested. Which “activity change, negative = inhibition” value did it give?
**A.** Its value is -7.14%.

**Q.** Which “activity change, negative = inhibition” value does the source give for Cn1c(=O)c2[nH]c(C3CCCC3)nc2n(C)c1=O here?
**A.** Its value is -8.3%.

**Q.** Which “activity change, negative = inhibition” value does the source give for COc1cc(C(O)CO)ccc1O (stereo not drawn) here?
**A.** Its value is -12.2%.

**Q.** How did the “activity change, negative = inhibition” value turn out when O=S(=O)(c1cccc2c(Cl)cccc12)N1CCCNCC1 was run?
**A.** Its value is 4.79%.

**Q.** For Nc1nc2[nH]c(=O)cnc2c(=O)[nH]1, which “activity change, negative = inhibition” value is on record?
**A.** The value was -7.01%.

**Q.** Fc1ccc(CN(C2=NCCN2)c2c(Cl)cccc2Cl)cc1 was tested. Which “activity change, negative = inhibition” value did it give?
**A.** The value was -11.7%.

**Q.** For COc1cc(N)c(Cl)cc1C(=O)OCCN1CCCCC1, which “activity change, negative = inhibition” value is on record?
**A.** Its value is -0.332%.
